High-throughput results: PubChem, several laboratories
Myeloid diff MLP = promotes myeloid progenitor differentiation; 360,000 compounds, 1% hits; calls only at 10 µM; ER-HoxA9 myeloid progenitors, lysozyme-GFP differentiation, flow cytometry;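 active = normalized GFP-positive differentiation at or above the plate's own cutoff, the solvent-only control mean plus 3 SD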;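 also: cells exposed to compound for four days before flow analysis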
FAS TE block = blocks the thioesterase domain of human fatty acid synthase | recombinant FAS-TE, OMFH fluorogenic substrate, fluorescence endpoint | P49327 | inhibition, % at 15 µM | 360,000 compounds, 0.67% hits;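 active = compounds whose normalised, plate-corrected inhibition of enzyme fluorescence in the single-dose primary screen is 50% or more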
CendR NRP1 mod = alters CendR peptide binding to human NRP-1. FAM-RPARPAR peptide binding to NRP-1, fluorescence polarization. inhibition, % at 25 µM. 360,000 compounds, 0.85% hits. AID 602438;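 active = inhibition or corrected inhibition above about 18%, plus a signal ratio from 0.5 to 1.5, limit read from the data, passing the limit was not always enough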
CRFBP-R2 block = CRF-BP/CRF-R2 complex antagonism; HEK293 CRF-R2/CRF-BP, CRF-induced calcium fluorescence; inhibition, % at 11.8 µM; 350,000 compounds, 0.59% hits;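 active = inhibition of the ligand-induced calcium signal above about 50% at the single tested concentration, limit read from the data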
NadD inh = inhibitors of Staphylococcus aureus NadD; purified NadD enzyme, colorimetric absorbance read-out; inhibition, % at 20 µM; 360,000 compounds, 0.78% hits; AID 602399; in the data active = inhibition above about 26%
Each line names hits and unclear results; the compound was inactive in the other large screens. In the library only some 3.6% were active in any assay of this set; here they are far more common.

O=C(Nc1c(C(=O)N2CCOCC2)oc2ccccc12)c1ccccc1Cl	none
CCOC(=O)C[C@H]1c2cc(F)ccc2S(=O)(=O)N1C1CCCCC1	CendR NRP1 mod 26
CC(=O)C[C@H]1c2cc(C(F)(F)F)ccc2S(=O)(=O)N1C1CCCCC1	CendR NRP1 mod 27
CC(C)c1nc(CNC(=O)C2CCC(=O)N(CCc3cccc(F)c3)C2)cs1 (stereo not drawn)	none
CCCCCCCCCSc1n[nH]c(N)n1	CRFBP-R2 block 69
O=C1Nc2ccccc2-c2nnnn2C1N1CCC(Cc2ccccc2)CC1 (stereo not drawn)	none (no result: FAS TE block, CRFBP-R2 block, NadD inh)
CCOc1ccc(N=Nc2ccc(O)c3ncccc23)cc1	none (no result: Myeloid diff MLP)
COc1ccc(CNC(=O)CN2C(=O)NC3(CCCCCCC3)C2=O)cc1	none
CC1CC(C)CN(C(=O)COC(=O)c2cccc([N+](=O)[O-])c2)C1 (stereo not drawn)	none
Fc1cc(Cl)ccc1Nc1nc(NCc2ccccc2)nc2ccsc12	CendR NRP1 mod 26 (no result: CRFBP-R2 block)
O=C(NCc1cccc(F)c1)c1cccc2c1C(=O)c1ccc(N3CCCC3)cc1S2(=O)=O	none
CSc1cccc(NC(=O)C(C)C)c1	CRFBP-R2 block 51
COc1ccc(Cl)cc1NC(=O)COc1cccc(-n2cnnn2)c1	Myeloid diff MLP inconclusive
NC(=O)COC(=O)c1cc([N+](=O)[O-])ccc1NCCO	none
COc1cc(/C=N/Nc2cccc(C)c2)cc(Br)c1O	NadD inh 26
N=c1c(C(=O)NC2CCCCC2)cc2c(=O)n3ccccc3nc2n1Cc1cccnc1	Myeloid diff MLP active
CCOc1cc(/C=C(\C#N)c2nc3ccccc3[nH]2)ccc1OC(C)C(=O)O (stereo not drawn)	none
COc1ccc(CNC(=O)C2(c3ccc(Cl)cc3)CC2)cc1	CRFBP-R2 block 61
COc1cccc(OCCNC(=O)c2ccc(C)cc2)c1	Myeloid diff MLP active
COc1cc(C(=O)NCCN2C(=O)S/C(=C\c3ccc(F)cc3)C2=O)ccc1OCC(=O)N1CCOCC1	none (no result: Myeloid diff MLP, FAS TE block, CendR NRP1 mod, NadD inh)
COC(=O)/C=C1\S/C(=N/NC(=O)c2ccccc2)NC1=O	none
Cc1cc(-c2csc(NC(=O)c3ccc(S(=O)(=O)N(C)C)cc3)n2)c(C)n1-c1ccccc1	NadD inh 39.9
O=C(NCc1ccccc1)c1cc(C2CCCN(C(=O)CCCc3ccccc3)C2)on1 (stereo not drawn)	none (no result: CRFBP-R2 block)
Cc1ccc2c(Cl)cc(Cl)c(OCC(=O)Nc3cccc(S(=O)(=O)N(C)C)c3)c2n1	none
COc1ccc(CNC(=O)CCNS(=O)(=O)c2ccc(Cl)cc2)cc1	CendR NRP1 mod 28
S=C(NCc1ccncc1)Nc1ccccc1	none
Cc1ccc(C)c(COC(=O)c2cc([N+](=O)[O-])ccc2N2CCOCC2)c1	none
Cc1ccccc1NC(=S)N1CCCC(c2nc3ccccc3[nH]2)C1 (stereo not drawn)	CendR NRP1 mod 23.4
CCOc1ccccc1N1CCN(C(=O)C2CSC3(C)CCC(=O)N23)CC1 (stereo not drawn)	CRFBP-R2 block 72
CC(C)(C)OC(=O)[C@H](Cc1ccccc1)NC(=O)c1nc[nH]c1C(=O)N1CCNCC1	CendR NRP1 mod 34.2
Cc1cc(NC(=O)CN(C)CC(=O)Nc2ccc(Cl)cc2)no1	CendR NRP1 mod 19
COc1cccc(N(CC(=O)NC2CCCC2)C(=O)CCC(=O)Nc2cc(C)on2)c1	Myeloid diff MLP active
CC1CCCCC12NC(=O)N(CC(=O)N1CCN(C(=O)c3cccs3)CC1)C2=O (stereo not drawn)	none
N#Cc1cccc(NC(=O)CSc2ccc3c4c(cccc24)C(=O)c2ccccc2-3)c1	Myeloid diff MLP active
Cc1cccc(S(=O)(=O)NC(=O)C2(C)CCN2C(=O)CCc2ccccc2)c1 (stereo not drawn)	CendR NRP1 mod 27 (no result: CRFBP-R2 block)
O=S(=O)(Nc1cc(Cl)ccc1-n1cncn1)c1ccccc1Cl	CRFBP-R2 block 106.0
O=C1[C@H]2[C@@H](c3ccc(Cl)cc3)N3C(=O)N(c4cccc(Cl)c4)C(=O)[C@@]3(Cc3ccc(Cl)cc3)[C@H]2C(=O)N1C1CCCCC1	FAS TE block 94
C[C@@H]1CN([C@H](C)CO)C(=O)CCCn2nncc2CO[C@@H]1CN(C)C(=O)Nc1ccnc(N2CCOCC2)c1	none
Cc1ccc(N=Nc2c(C)[nH]n(C(N)=S)c2=O)cc1C	none
CC1CCCN(CCCNC(=O)CN2C(=O)CSc3ccc(S(=O)(=O)N4CCOCC4)cc32)C1 (stereo not drawn)	CRFBP-R2 block 89.2
O=c1oc2cc(Cl)ccc2n1CSc1nc2ccccc2s1	Myeloid diff MLP active
